Data reported in PubChem BioAssay (EPA / NIEHS).
“And” between values parts separate entries of the source, which are not always exact repeats. Equal values may be shown once. Results filed as inconclusive are left out. Some structures have more than one record in an assay (separate samples or runs), and their calls can disagree. The source made the active and inactive calls. How the source made its calls, unless noted: active means hit-call score of the fitted dose curve at least 0.9, where 1 is the maximum; inconclusive means response in the unintended direction; inactive means score below 0.9.

What was measured:
[1] = read-out: xenobiotic metabolism (CYP1A1), CYP1A1 (gene 1543); test: CLD_CYP1A1_6hr: CellzDirect (CLD) Gene Expression Assay for xenobiotic metabolism (CYP1A1) at 6 hours (AID 2283661);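 on AC50: potency for transcript induction above DMSO vehicle baseline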
Outline: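 Read-out 6 h post-dose: qNPA chemiluminescent quantitation of transcript induction against 0.2% DMSO. Cells were cultured primary human hepatocytes from two separate donor preparations; phase-contrast morphology annotated apparent cytotoxicity.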

[2] = Tanguay_ZF_120hpf_TR_legacy: (Legacy) Oregon State University Tanguay Lab 120 Hour Post-fertilization zebrafish Assay for Touch Response (AID 2283667)
Outline: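 Binary touch-response endpoint in larvae at 120 hpf after static waterborne exposure from embryo stage (28°C, 0.64% DMSO vehicle, 5 uM trimethyltin chloride as positive control); embryos dead at 24 or 120 hpf excluded; fitted as gain versus DMSO.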

[3] = read-out: glucuronosyltransferase (UGT1A1), UGT1A1 (gene 54658); test: CLD_UGT1A1_6hr: CellzDirect (CLD) Gene Expression Assay for glucuronosyltransferase (UGT1A1) at 6 hours (AID 2283672)
Outline: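 UGT1A1 mRNA induction, read by quantitative nuclease protection assay, 6 h after dosing primary human hepatocytes (two donors, 0.2% DMSO vehicle). Gain of signal fitted relative to vehicle.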

[4] = read-out: xenobiotic metabolism (CYP1A1), CYP1A1 (gene 1543); test: CLD_CYP1A1_24hr: CellzDirect (CLD) Gene Expression Assay for xenobiotic metabolism (CYP1A1) at 24 hours (AID 2283673);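 further: CYP1A1 mRNA level by quantitative nuclease protection with chemiluminescence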
Outline: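 Transcript levels were read at 24 h by qNPA chemiluminescence in human liver primary cells. Cells got daily fresh dosing at multiple concentrations (vehicle 0.2% DMSO). Induction fitted upward against DMSO; phase-contrast cytotoxicity annotated.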

[5] = read-out: ABC Transporter (ABCB11), ABCB11 (gene 8647); test: CLD_ABCB11_6hr: CellzDirect (CLD) Gene Expression Assay for ABC Transporter (ABCB11) at 6 hours (AID 2283675);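 further: hits raise ABCB11 mRNA level so AC50 marks induction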
Outline: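 Read-out was ABCB11 mRNA gain of signal by quantitative nuclease protection assay, relative to 0.2% DMSO vehicle, 6 h post-dose. Cells were primary human hepatocytes from two donors, treated across multiple concentrations; phase-contrast cytotoxicity noted yes/no.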

[6] = CLD_ACTIN_6hr: CellzDirect (CLD) Gene Expression Assay for Baseline Control (Actin) at 6 hours (AID 2283676);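 further: active means increased actin mRNA relative to DMSO vehicle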
Outline: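 Baseline actin transcript level measured by qNPA (S1 nuclease protection, chemiluminescence) in human hepatocyte cultures 6 h after chemical exposure; 0.2% DMSO vehicle as reference, cytotoxicity noted from morphology.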

[7] = read-out: Cytochrome P450 2C19 (Homo sapiens) (UniProt P33261); test: CLD_CYP2C19_6hr: CellzDirect (CLD) Gene Expression Assay for xenobiotic metabolism (CYP2C19) at 6 hours (AID 2283678)
Outline: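 CYP2C19 transcript induction was quantified by quantitative nuclease protection assay with chemiluminescent read-out, 6 h after dosing. Cells were primary human hepatocytes from two donor preparations, given fresh dosing solutions daily in 0.2% DMSO vehicle. Activity was relative to DMSO.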

[8] = CCTE_Padilla_ZF_144hpf_TERATOSCORE: (Legacy) CCTE's 144 Hour Post-fertilization zebrafish Assay Teratoscore, Padilla Lab (AID 2283679; active means hit-call score of the fitted dose curve at least 0.9, where 1 is the maximum; inactive means score below 0.9;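 on AC50: zebrafish embryos with chorions exposed by immersion from 6-8 hpf to 5 dpf with daily renewal; teratogenicity score from eye scoring of death hatching and malformations at 144 hpf; higher score means more developmental defects relative to DMSO baseline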)
Outline: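 Larvae scored by eye at 144 hpf for death, hatching and malformations after a day in clean Hanks'. Before that, daily-renewed exposure at 80 uM (0.4% DMSO, 26C) from roughly 6-8 hpf through 5 dpf, 4 embryos per chemical.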

[9] = read-out: HMG-CoA synthase (HMGCS2), HMGCS2 (gene 3158); test: CLD_HMGCS2_6hr: CellzDirect (CLD) Gene Expression Assay for HMG-CoA synthase (HMGCS2) at 6 hours (AID 2283682);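 further: actives raise HMGCS2 transcript above the 0.2% DMSO vehicle baseline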
Outline: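 HMGCS2 transcript induction read by quantitative nuclease protection with chemiluminescence, 6 h after dosing of primary human hepatocytes. Baseline was 0.2% DMSO vehicle; phase-contrast morphology gave a yes/no cytotoxicity annotation.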

[10] = read-out: xenobiotic metabolism (CYP1A2), CYP1A2 (gene 1544); test: CLD_CYP1A2_24hr: CellzDirect (CLD) Gene Expression Assay for xenobiotic metabolism (CYP1A2) at 24 hours (AID 2283683)
Outline: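 CYP1A2 mRNA induction measured by quantitative nuclease protection (chemiluminescent) in human primary hepatocytes 24 h after multi-concentration chemical dosing with daily fresh solutions. DMSO (0.2%) baseline; positive-direction fitting; morphology-based cytotoxicity noted.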

[11] = read-out: ABC Transporter (ABCB1), ABCB1 (gene 5243); test: CLD_ABCB1_24hr: CellzDirect (CLD) Gene Expression Assay for ABC Transporter (ABCB1) at 24 hours (AID 2283684)
Outline: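 ABCB1 mRNA induction versus 0.2% DMSO vehicle was read by qNPA chemiluminescence at 24 h. Cultured human hepatocytes from two donor preparations received daily fresh dosing, and phase-contrast cytotoxicity calls were annotated alongside the data.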

[12] = read-out: Cytochrome P450 2B6 (Homo sapiens) (UniProt P20813); test: CLD_CYP2B6_24hr: CellzDirect (CLD) Gene Expression Assay for xenobiotic metabolism (CYP2B6) at 24 hours (AID 2283686)
Outline: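 qNPA chemiluminescent measurement of mRNA at 24 hours in human primary hepatocyte cultures from two donor preparations, with daily fresh dosing and 0.2% DMSO vehicle as baseline. Morphology-based cytotoxicity flagged yes/no.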

[13] = read-out: Cytochrome P450 2C19 (Homo sapiens) (UniProt P33261); test: CLD_CYP2C19_24hr: CellzDirect (CLD) Gene Expression Assay for xenobiotic metabolism (CYP2C19) at 24 hours (AID 2283687);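 further: activity means mRNA induction above DMSO vehicle baseline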
Outline: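 CYP2C19 mRNA was quantified by qNPA chemiluminescence after 24 h of daily dosing of cultured human primary hepatocytes from two donors; vehicle was 0.2% DMSO, and increases over DMSO baseline were fitted.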

[14] = read-out: Cytochrome P450 2C9 (Homo sapiens) (UniProt P11712); test: CLD_CYP2C9_24hr: CellzDirect (CLD) Gene Expression Assay for xenobiotic metabolism (CYP2C9) at 24 hours (AID 2283688)
Outline: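 Induction of CYP2C9 mRNA was quantified by quantitative nuclease protection assay (chemiluminescence), gain of signal versus 0.2% DMSO vehicle, 24 h after dosing. Human primary hepatocytes (two donors) received fresh chemical daily at multiple concentrations; morphology-based cytotoxicity flagged yes/no.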

[15] = read-out: Cytochrome P450 3A4 (Homo sapiens) (UniProt P08684); test: CLD_CYP3A4_24hr: CellzDirect (CLD) Gene Expression Assay for xenobiotic metabolism (CYP3A4) at 24 hours (AID 2283689)
Outline: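 CYP3A4 mRNA induction read by quantitative nuclease protection (chemiluminescence) 24 hr after dosing. Cultured human hepatocytes (two donor preparations) treated daily, vehicle 0.2% DMSO; phase-contrast morphology annotates cytotoxicity.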

[16] = read-out: organic anion transporter (SLCO1B1), SLCO1B1 (gene 10599); test: CLD_SLCO1B1_24hr: CellzDirect (CLD) Gene Expression Assay for organic anion transporter (SLCO1B1) at 24 hours (AID 2283690)
Outline: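 SLCO1B1 mRNA induction read at 24 h by quantitative nuclease protection assay (chemiluminescence), analyzed against DMSO baseline. Human hepatocyte cultures from separate donors received fresh dosing solutions daily; vehicle 0.2% DMSO; cytotoxicity flagged by phase-contrast morphology.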

[17] = test system: Thyroperoxidase (TPO), gene 54314; test: CCTE_Simmons_AUR_rTPO: CCTE's Amplex UltraRed Assay for Thyroperoxidase (TPO) Inhibition, Simmons Lab (AID 2283662);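 on AC50: potency for loss of signal meaning inhibition of peroxidase activity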
Outline: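 Rat thyroid microsomes (5 ug protein) were incubated with test compound (8 concentrations, 5 nM–87.5 uM final, 0.5% DMSO), 25 uM Amplex UltraRed and 300 uM H2O2 in 200 mM phosphate buffer for 30 min at 37C in the dark; fluorescence read at 544/590 nm.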

[18] = read-out: Cytochrome P450 2B6 (Homo sapiens) (UniProt P20813); test: CLD_CYP2B6_6hr: CellzDirect (CLD) Gene Expression Assay for xenobiotic metabolism (CYP2B6) at 6 hours (AID 2283677);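 further: actives raise CYP2B6 transcript above DMSO baseline so AC50 marks an inducer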
Outline: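 CYP2B6 transcript levels, read by chemiluminescent qNPA, were fitted for increase versus DMSO baseline; cultured human liver hepatocytes from two donor preparations were harvested 6 h after exposure to test chemicals at multiple concentrations.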

[19] = read-out: Cytochrome P450 (CYP24A1_1), CYP24A1 (gene 1591); test: LTEA_HepaRG_CYP24A1_1: Life Technologies and Expression Analysis (LTEA) Assay for Cytochrome P450 (CYP24A1_1) using HepaRG (AID 2283671; active means hit-call score of the fitted dose curve at least 0.9, where 1 is the maximum; inactive means score below 0.9); details: mRNA level, 48 h; actives raise or lower the signal
Outline: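 Differentiated human HepaRG cells were exposed in duplicate for 48 h in serum-free induction medium to eight concentrations (top 100 uM, half-log steps, 0.5% DMSO). CYP24A1 mRNA was quantified by TaqMan qRT-PCR, normalized to ACTB, GAPDH and POLR2A, and fitted bidirectionally versus DMSO.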

Measured: AC50

Sequence of Cytochrome P450 3A4 (Homo sapiens) (P08684 whole entry, looked up): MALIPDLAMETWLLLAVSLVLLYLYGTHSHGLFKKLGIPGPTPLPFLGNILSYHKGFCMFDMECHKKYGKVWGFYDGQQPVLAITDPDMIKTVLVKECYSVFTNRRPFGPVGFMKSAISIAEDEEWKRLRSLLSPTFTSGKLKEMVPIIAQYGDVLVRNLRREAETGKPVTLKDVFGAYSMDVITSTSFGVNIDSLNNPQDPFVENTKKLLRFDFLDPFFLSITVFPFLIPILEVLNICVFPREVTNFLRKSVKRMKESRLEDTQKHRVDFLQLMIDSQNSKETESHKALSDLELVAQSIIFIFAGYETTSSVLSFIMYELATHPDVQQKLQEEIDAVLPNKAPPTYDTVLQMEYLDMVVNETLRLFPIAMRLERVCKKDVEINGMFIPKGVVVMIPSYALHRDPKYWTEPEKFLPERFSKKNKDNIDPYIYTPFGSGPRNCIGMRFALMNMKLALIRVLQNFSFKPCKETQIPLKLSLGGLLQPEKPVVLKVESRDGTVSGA
Sequence of Cytochrome P450 2C19 (Homo sapiens) (P33261 whole entry, looked up): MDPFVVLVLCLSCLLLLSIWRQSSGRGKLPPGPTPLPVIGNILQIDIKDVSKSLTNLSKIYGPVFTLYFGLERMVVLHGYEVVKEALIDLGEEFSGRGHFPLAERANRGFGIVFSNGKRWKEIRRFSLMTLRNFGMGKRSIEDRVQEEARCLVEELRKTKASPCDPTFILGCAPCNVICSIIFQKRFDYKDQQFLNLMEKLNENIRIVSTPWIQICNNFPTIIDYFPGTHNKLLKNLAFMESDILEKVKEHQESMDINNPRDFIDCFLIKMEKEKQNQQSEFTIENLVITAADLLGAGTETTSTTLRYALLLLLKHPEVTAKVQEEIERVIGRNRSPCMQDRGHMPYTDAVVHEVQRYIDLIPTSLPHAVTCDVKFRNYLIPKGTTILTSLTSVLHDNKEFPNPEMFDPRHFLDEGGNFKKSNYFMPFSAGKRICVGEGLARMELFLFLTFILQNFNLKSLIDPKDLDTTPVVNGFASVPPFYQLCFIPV

COC(=O)C(C)Oc1ccc(Oc2ccc(Cl)cc2Cl)cc1 (stereo not given)
inactive: [2] | [3] | [4] | [5] | [6] | [7] | [9] | [10] | [11] | [12] | [13] | [14] | [15] | [16]
active: [1] 3.97 µM and 4.59 µM | [8] 5.23 µM | [12] 20 µM and 34.6 µM | [15] 5.43 µM

CC1COC(Cn2cncn2)(c2ccc(Oc3ccc(Cl)cc3)cc2Cl)O1 (stereo not given)
inactive: [1] | [17] | [2] | [3] | [6] | [18] | [9] | [11] | [13] | [16]
active: [4] 1.94 µM | [8] 5.5 µM | [10] 0.729 µM | [12] 0.000442 µM | [15] 1.9 µM

CCOC(=O)CC(SP(=S)(OC)OC)C(=O)OCC (stereo not given)
inactive: [3] | [4] | [5] | [9] | [11] | [12] | [13] | [14] | [15] | [16]
active: [1] 3.97 µM | [17] 3.4 µM | [2] 26.5 µM | [8] 27.3 µM | [10] 8.3 µM

C=CCC1=C(C)[C@@H](OC(=O)[C@@H]2[C@@H](C=C(C)C)C2(C)C)CC1=O
inactive: [1] | [2] | [3] | [4] | [5] | [9] | [10] | [11] | [14]
active: [17] 54 µM | [8] 3.51 µM | [12] 20 µM

COC(=O)C=C(C)OP(=O)(OC)OC
active: [17] 14 µM | [8] 48.1 µM
inactive: [1] | [2] | [3] | [5] | [6] | [18] | [9] | [10] | [11] | [12] | [16]

CCCCNC(=O)n1c(NC(=O)OC)nc2ccccc21
inactive: [17] | [3] | [5] | [6] | [7] | [11] | [12] | [13] | [15]
active: [1] 3.66 µM | [2] 19.2 µM | [4] 20 µM | [8] 1.29 µM | [10] 4.66 µM

CON(C)C(=O)Nc1ccc(Cl)c(Cl)c1
inactive: [2] | [3] | [15]
active: [1] 0.762 µM | [17] 35 µM | [4] 1.82 µM | [8] 60.1 µM | [10] 1.29 µM | [12] 0.735 µM

O=C(O)c1nc(Cl)ccc1Cl
active: [1] 4.04 µM | [4] 7.87 µM | [9] 1.89 µM | [10] 9.48 µM
inactive: [1] | [17] | [2] | [3] | [5] | [6] | [7] | [8] | [10] | [12] | [13] | [15] | [16]

COP(=S)(OC)Oc1nc(Cl)c(Cl)cc1Cl
inactive: [3] | [5] | [6] | [11] | [13] | [14]
active: [1] 5.29 µM | [17] 4.62 µM | [2] 97.7 µM | [4] 3.97 µM | [8] 34.7 µM | [10] 4.43 µM | [12] 5.02 µM | [15] 3.97 µM

COc1nc(C)nc(NC(=O)NS(=O)(=O)c2ccccc2CCC(F)(F)F)n1
inactive: [1] | [3] | [4] | [5] | [6] | [7] | [8] | [9] | [10] | [11] | [13] | [14] | [15] | [16]
active: [1] 1.9 µM and 287 nM | [4] 20 µM | [10] 1.7 µM and 11 µM | [12] 3.4 µM and 5.71 µM and 908 nM | [15] 36.7 µM and 5.29 µM

O=C(Nc1ccccc1)Nc1ccnc(Cl)c1
active: [1] 12.3 µM | [17] 27.6 µM | [4] 10.4 µM | [8] 66 µM | [10] 7.19 µM | [12] 8.15 µM
inactive: [2] | [3] | [6] | [9] | [15] | [16]

OC(c1ccc(Cl)cc1)(c1cncnc1)c1ccccc1Cl (stereo not given)
inactive: [1] | [2] | [19] | [3] | [5] | [6] | [10] | [11]
active: [4] 7.86 µM | [8] 32.2 µM | [12] 1.24 µM | [15] 0.542 µM
